# Records with an inconclusive call do not appear. Entries that show only a call come without a potency. Calls of active or inactive are those of the source. Calls follow the shape of the dose curve; as a rule, active = well fitted curve in the direction sought with a large enough effect in the repeat runs; inconclusive = weak or mixed curves; inactive = no such curve, though single readings can be large; an effect the other way counts as inactive or inconclusive.
# Target: Androgen receptor (Homo sapiens) (UniProt P10275)
# Sequence (P10275 whole entry, looked up): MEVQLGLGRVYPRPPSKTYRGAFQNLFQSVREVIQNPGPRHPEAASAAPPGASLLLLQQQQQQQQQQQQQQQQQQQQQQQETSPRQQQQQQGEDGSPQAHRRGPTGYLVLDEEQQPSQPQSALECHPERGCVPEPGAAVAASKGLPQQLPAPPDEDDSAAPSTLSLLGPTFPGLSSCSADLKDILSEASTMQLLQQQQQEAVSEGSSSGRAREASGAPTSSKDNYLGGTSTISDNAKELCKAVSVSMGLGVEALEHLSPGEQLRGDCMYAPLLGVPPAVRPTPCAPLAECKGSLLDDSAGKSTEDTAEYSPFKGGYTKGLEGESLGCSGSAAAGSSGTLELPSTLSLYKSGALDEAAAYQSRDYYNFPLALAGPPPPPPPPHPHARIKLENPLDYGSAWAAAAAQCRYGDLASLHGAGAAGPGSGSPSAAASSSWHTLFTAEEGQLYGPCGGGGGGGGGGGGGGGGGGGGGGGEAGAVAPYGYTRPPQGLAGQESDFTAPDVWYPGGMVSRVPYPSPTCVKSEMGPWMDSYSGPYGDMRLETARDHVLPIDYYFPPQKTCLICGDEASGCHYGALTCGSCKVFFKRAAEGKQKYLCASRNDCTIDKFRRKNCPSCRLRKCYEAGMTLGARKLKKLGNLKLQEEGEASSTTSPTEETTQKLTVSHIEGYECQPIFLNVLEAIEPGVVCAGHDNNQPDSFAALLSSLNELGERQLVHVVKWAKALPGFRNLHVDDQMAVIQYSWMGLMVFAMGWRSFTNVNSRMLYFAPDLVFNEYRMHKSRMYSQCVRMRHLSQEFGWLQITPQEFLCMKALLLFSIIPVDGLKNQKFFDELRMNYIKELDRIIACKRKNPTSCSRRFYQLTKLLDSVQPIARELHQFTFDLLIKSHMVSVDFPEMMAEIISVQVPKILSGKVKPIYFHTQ
# Assay: qHTS assay to identify small molecule agonists of the androgen receptor (AR) signaling pathway using the MDA cell line (AID 743040; also: nearly all actives have a fitted effect of over 20% in size)
# Conditions: MDA-kb2 AR-luc cells, MMTV luciferase, 16 h; series mostly up to 70.3 µM
# Method in brief: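 Cells plated, 5 h at 37C/0% CO2; compound or DMSO pinned; 16 h at 37C; ONE-Glo added; luminescence measured after 30 min at room temperature. Reporter line: MDA-kb2 with MMTV-luciferase responsive to AR and GR.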
row,Compound,Potency
1,CCOc1nc2cccc(C(=O)O)c2n1Cc1ccc(-c2ccccc2-c2nn[nH]n2)cc1,inactive
2,NC(N)=N/N=C/c1c(Cl)cccc1Cl,inactive
3,O=C(O)c1cccc(N(Cc2cccnc2)c2ccc(OC(F)F)c(OC(F)F)c2)c1,inactive
4,O=[N+]([O-])c1cc[n+]([O-])cc1,inactive
5,CC(C)(C)c1cc(O)c(C(C)(C)C)cc1O,inactive
6,COC(=O)CSc1cc(N=c2sc(=O)n3n2CCCC3)c(F)cc1Cl,inactive

# System: not listed separately
# Assay: qHTS assay to identify small molecule antagonists of the androgen receptor (AR) signaling pathway using the MDA cell line - cell viability counter screen (AID 743041; also: nearly all actives have a fitted effect of over 45% in size)
# Conditions: MDA-kb2 viability, CellTiter-Fluor, 16 h, cells co-treated with R1881 androgen agonist; series mostly up to 70.3 µM
# Method in brief: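 Cells were plated at 3,000 per well and left 5 h. Compounds in DMSO were then pinned in, followed by R1881. After 16 h at 37C, CellTiter-Fluor fluorescence gave viability.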
row,Compound,Potency
1,O=S1(=O)N=C(O)c2ccccc21,inactive
2,O=C(O)/C=C/c1cnc[nH]1,inactive
3,SC1CCCC1,inactive
4,NC1CCN(c2nc3c(cc2F)c(=O)c(C(=O)O)cn3-c2ccc(F)cc2F)C1 (centres undefined),inactive
5,CN(C)C/C=C(/c1ccc(Br)cc1)c1cccnc1,inactive
6,CCOc1nc2cccc(C(=O)O)c2n1Cc1ccc(-c2ccccc2-c2nn[nH]n2)cc1,inactive
7,CN1CCC[C@@H]1c1cccnc1,inactive
8,CN(C)CCCOc1nn(Cc2ccccc2)c2ccccc12,inactive
9,O=C(O)c1cccc(N(Cc2cccnc2)c2ccc(OC(F)F)c(OC(F)F)c2)c1,inactive
10,O=[N+]([O-])c1cc[n+]([O-])cc1,inactive
11,C[C@H](CCC(=O)O)[C@H]1CC[C@H]2[C@@H]3[C@H](O)C[C@@H]4C[C@H](O)CC[C@]4(C)[C@H]3CC[C@]12C,inactive
12,O=c1[nH]cnc2ccccc12,inactive
13,CCCCOC(=O)/C=C\C(=O)OCCCC,inactive
14,Cc1cccc(C(C)(C)C)c1O,inactive
15,CC(C)(C)c1cc(O)c(C(C)(C)C)cc1O,inactive
16,Cc1ccc(C)o1,inactive
17,C#CCOC(=O)[C@@H](C)Oc1ccc(Oc2ncc(Cl)cc2F)cc1,inactive
18,CC(=O)O[C@@H]1C(=O)O[C@@H]2[C@H]1OC(=O)[C@@H]2OC(C)=O,inactive
19,NC[C@H]1O[C@H](O[C@H]2[C@H](O)[C@@H](O[C@H]3O[C@H](CO)[C@@H](O)[C@H](N)[C@H]3O)[C@H](N)C[C@@H]2N)[C@H](O)[C@@H](O)[C@@H]1O,inactive
20,Cc1cc(CC(=O)O)c(C)n1-c1ccc(Cl)cc1,inactive
21,CCc1nn(C2CCCCC2)c2cc(C3(C#N)CCC(C(=O)O)CC3)ccc12 (centres undefined),inactive
22,CCCC(=O)OCC,inactive
23,CCCCC(CC)(CO)CO,inactive
24,Cc1c(Cn2ccnc2)c2ccccc2n1CCC(=O)O,inactive
25,O=C(O)Cn1c(C(=O)Nc2nc(-c3ccccc3Cl)cs2)cc2ccccc21,inactive
26,CCCCC(CC)COCCCN (centres undefined),inactive
27,Nc1cnn([C@@H]2O[C@H](CO)[C@@H](O)[C@H]2O)c(=O)n1,inactive
28,CCCCOCCOCCOCCOCCO,inactive
29,COC(=O)CSc1cc(N=c2sc(=O)n3n2CCCC3)c(F)cc1Cl,inactive
30,O=[N+]([O-])c1cccc(Cl)c1Cl,inactive

# Target: Androgen receptor (Homo sapiens) (UniProt P10275)
# Assay: qHTS assay to identify small molecule antagonists of the androgen receptor (AR) signaling pathway using the MDA cell line (AID 743042; also: nearly all actives have a fitted effect of over 55% in size)
# Conditions: MDA-kb2 AR-luc, MMTV luciferase, R1881 antagonist, 16 h; series mostly up to 70.3 µM
# Method in brief: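 Antagonist mode: compounds plus R1881 agonist added to MDA-kb2 AR-luc cells, incubated 16 h at 37C. Luciferase reporter luminescence quantified, with multiplexed CellTiter-Fluor readout for cell viability.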
row,Compound,Potency
1,CCOc1nc2cccc(C(=O)O)c2n1Cc1ccc(-c2ccccc2-c2nn[nH]n2)cc1,inactive
2,O=[N+]([O-])c1cc[n+]([O-])cc1,inactive
3,COC(=O)CSc1cc(N=c2sc(=O)n3n2CCCC3)c(F)cc1Cl,inactive
